The campaign covered roughly 320,000 compounds. About 190 (0.059%) were called active. Only a selection was taken, and actives are over-represented in it overall. A number with no mark means an inactive call. No stated cut-off is given here; in the data, active means inhibition above about 10% (passing the limit was not always enough); inconclusive means no clear call, values can overlap the other calls.

Chain of UDP-galactopyranose mutase (Mycobacterium tuberculosis (strain ATCC 25618 / H37Rv)) (P9WIQ1 whole entry, looked up): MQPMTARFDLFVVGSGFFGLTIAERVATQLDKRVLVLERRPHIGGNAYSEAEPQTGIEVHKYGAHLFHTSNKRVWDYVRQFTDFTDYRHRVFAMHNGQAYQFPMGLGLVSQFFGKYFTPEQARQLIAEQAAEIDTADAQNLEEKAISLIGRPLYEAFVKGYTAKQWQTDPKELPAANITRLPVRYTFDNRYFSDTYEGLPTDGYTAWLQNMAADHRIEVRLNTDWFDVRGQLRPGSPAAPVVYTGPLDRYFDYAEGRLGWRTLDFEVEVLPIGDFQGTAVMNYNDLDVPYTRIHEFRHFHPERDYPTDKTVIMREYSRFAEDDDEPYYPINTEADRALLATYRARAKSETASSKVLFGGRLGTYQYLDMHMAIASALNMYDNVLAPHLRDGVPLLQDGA

This experiment has as its target UDP-galactopyranose mutase (Mycobacterium tuberculosis (strain ATCC 25618 / H37Rv)) (UniProt P9WIQ1). Kind of experiment: M. tuberculosis UGM enzyme inhibitors, primary screen, biochemical, fluorescence polarization, single point (AID 504406). The note with it: purified UGM, fluorescence polarization probe displacement; at 10 µM; active compounds read high.
What is called inhibition is the drop in the measured response relative to a control, in per cent. For the molecule `NC(=O)C1CC=CCC1C(=O)OCC(Cl)=C(Cl)Cl` (stereo unspecified), the inhibition was -1.58%. As to `CCOC(=O)C1(Cc2cccc(OC)c2)CCCN(C(=O)CCSC)C1` (stereo unspecified), the inhibition was 1.34%. To `Cc1cc(NC(=O)CCS(=O)(=O)c2ccc(F)cc2)no1` belongs 1.59%; to `O=C1NC(=O)C(c2ccc(Cl)cc2)N1` (stereo unspecified), 0.455%; to `O=C1CCC(Cc2ccccc2)N1` (stereo unspecified), 1.36%. Regarding `COc1ccc(CNS(=O)(=O)c2ccc(NC(=O)N3CCCCC3)cc2)cc1`, the inhibition is 0.444%. With `COCCCNC(=O)CC1C[C@H](C(=O)N2CCCCC2)[C@@]2(CCc3ccccc3)c3[nH]c4ccccc4c3CCN2C1=O` (stereo partly specified), the inhibition was -1.3%. Under `Cc1ccc(NC(=O)c2ccn(C(=O)Nc3ccccc3)n2)c(C)c1` stands 0.808%; under `COc1ccccc1NC(=O)C(C)OC(=O)c1ccc(-n2cnnn2)cc1` (stereo unspecified), -1.34%. Under `CCOc1ccc(NC(=S)N2CCC(N(C)CC3CCCO3)CC2)cc1` (stereo unspecified) stands 1.59%; under `Cc1cccc(N(C)C(=O)CN2C(=O)COc3ccc(S(=O)(=O)N4CCCCCC4)cc32)c1`, -1.26%; under `Cn1c(=O)[nH]c(=O)c2c1nc(NCCCn1ccnc1)n2Cc1cccc(Br)c1`, 1.02%. As for `Cc1[nH]c2ccccc2c1CCN(Cc1cccs1)C(=S)NC(C)(C)C`, the inhibition was 1.01%. As for `CCN(C(=O)CSc1cccc[n+]1[O-])c1ccccc1`, the inhibition is 1.75%.

Consider `CCN(CCCCOC(=O)c1ccc(OC)c(OC)c1)C(C)Cc1ccc(OC)cc1` (stereo unspecified), for which the inhibition was 0.111%. Consider `CC(OC(=O)CCC(=O)c1ccccc1)C(=O)Nc1ccc(F)cc1` (stereo unspecified), for which the inhibition is 0.19%. As to `O=C(CN1C(=O)c2ccc([N+](=O)[O-])cc2C1=O)Nc1nnc(C2CC2)s1`, the inhibition is 0.737%. Turning to `COc1cccc(NC(=O)CN(C)CC(=O)c2c(N)n(Cc3ccccc3)c(=O)n(C)c2=O)c1`, the inhibition is 3.19%.

In the case of `CCc1ccc(C(=O)N2CCN(S(=O)(=O)c3sc(C(=O)O)c(C)c3C(=O)O)CC2)cc1`, the inhibition was 2.51%. As to `COc1cccc(NC(=S)N(CCc2c(C)[nH]c3ccccc23)Cc2ccco2)c1`, the inhibition was 5.05%.

`Cc1ccc(-c2nn(-c3cccc(F)c3)cc2CNCCc2ccncc2)o1`: the inhibition was -3.08%. Turning to `CN1CCN(S(=O)(=O)c2cccc(C(=O)N3CCc4ccccc43)c2)CC1`, the inhibition is 2.67%.

As to `O=C(Nc1ccc([N+](=O)[O-])cc1)OCCc1ccccn1`, the inhibition is -0.463%. Consider `Cc1ccc(N)cc1-n1c(C)ccc1C`, for which the inhibition is -4.8%. For `Cc1ccc(CCn2c3c(c4ccccc42)CN(C)CC3)cn1`, the inhibition was 0.129%.

Turning to `CCSC1(SCC)N=C(N)C2(C#N)C(c3ccccc3)NC(C)=CC12C#N` (stereo unspecified), the inhibition is 0.444%.

With `CC(C)c1csc(CN2CCC(CO)(Cc3ccccc3)CC2)n1`, the inhibition is 1.24%. For the molecule `Cc1cc(C)cc(N(CC(=O)NCC2CCCO2)S(=O)(=O)c2c(C)noc2C)c1` (stereo unspecified), the inhibition is -1.07%. Consider `COc1ccc(N(CC(=O)NC2CCCCC2)C(=O)CNC(=O)c2ccco2)c(OC)c1`, for which the inhibition is 2.4%. To `COc1ccc(N(C(=O)c2ccc(C)cc2)S(=O)(=O)c2cccs2)cc1` belongs 0.9%; to `CCOC(CNC(=O)C1CCN(S(=O)(=O)c2ccc3nc4c(c(C(=O)O)c3c2)CC(C)CC4)CC1)OCC` (stereo unspecified), -0.608%. Consider `Cn1c(=O)cc(OCC(=O)N2CCN(c3ccccc3F)CC2)c2ccccc21`, for which the inhibition is 0.591%. As for `CC(Sc1nc2cc(Cl)ccc2s1)C(=O)Nc1ccc2c(c1)OCO2` (stereo unspecified), the inhibition is 1.22%. For `Clc1ccc(-c2cc(C3CCNCC3)[nH]n2)c(Cl)c1`, the inhibition was 1.34%. Take `COCCCNC(=O)c1ccc(CNS(=O)(=O)c2ccc(NC(C)=O)cc2)cc1`: the inhibition is 0.487%. In the case of `COC(=O)c1c(NC(=O)COc2ccc(Cl)cc2Cl)sc2c1CC(C)(C)NC2(C)C`, the inhibition was -3.8%. Take `CN(C)S(=O)(=O)c1ccc2oc(SCC(=O)Nc3ccccc3F)nc2c1`: the inhibition is -1.09%. For `COc1cccc(/C=N/NC(=O)C(=O)N2CCCC2)c1`, the inhibition was -1.54%. Consider `COc1cccc(CNC(=O)CCC2CCCN(C(=O)c3ccoc3C)C2)c1` (stereo unspecified), for which the inhibition was -0.384%. Under `COC(=O)c1ccc(NC(=O)CSc2nncn2-c2cccnc2)cc1` stands -3.9%; under `Cc1ccc(S(=O)(=O)N(CC(=O)N/N=C/c2ccc(F)cc2)c2cccc3cccnc23)cc1`, 1.31%; under `CC(C)CNC(=O)C(=O)NCC(c1ccc2c(c1)OCO2)N1CCOCC1` (stereo unspecified), -1.37%. For the molecule `COc1ccc([N+](=O)[O-])cc1N(CC(=O)Nc1ccccc1C(=O)N1CCOCC1)S(C)(=O)=O`, the inhibition is -1.48%.

As for `O=C1CCc2cc(S(=O)(=O)Nc3ccc(C(F)(F)F)cc3)cc3c2N1CC3`, the inhibition is -0.849%. As to `COc1ccc(/C=C/C(=O)OCC(=O)NC2CCCCCC2)cc1OC`, the inhibition was 29.9% (active).

As for `Nc1nc(NC(=O)/C=C/c2ccc(F)cc2)nn1-c1ccccc1`, the inhibition is -1.05%.

As to `COc1ccc(-c2onc3ccc(C(C)=O)cc23)cc1`, the inhibition is 12.7% (active).

As for `O=C(CSc1nnnn1-c1ccc(O)cc1)N1N=C(c2ccc3ccccc3c2)CC1c1ccccc1` (stereo unspecified), the inhibition is -0.544%.

As to `C#CCNC(=O)[C@H](Cc1ccc(C(=O)c2ccccc2)cc1)NC(=O)OC(C)(C)C`, the inhibition was -0.186%.

Turning to `CC(C)(C)CN1CCNC(=O)C1CC(=O)NC1Cc2ccccc2C1` (stereo unspecified), the inhibition was -0.537%. With `COc1ccc(CCN2C(=O)c3[nH]nc(-c4ccccc4O)c3C2c2ccc(C)cc2)cc1OC` (stereo unspecified), the inhibition was 2.57%. As for `COCCNc1nc2nonc2nc1N(C)Cc1ccc(C)cc1`, the inhibition is 0.32%. For the molecule `CCOC(=O)c1c(NC(=O)CN2C(=O)NC3(CCC(C)CC3)C2=O)sc(C)c1CC` (stereo unspecified), the inhibition was -4.1%. For `CC1CC(NC(=O)/C(C#N)=C/c2ccc[nH]2)CC(C)(C)C1` (stereo unspecified), the inhibition was -0.655%. Regarding `Cc1ccc(S(=O)(=O)N2CCC(C)CC2)cc1C(=O)NCc1ccccn1`, the inhibition was -2.55%. `Cc1ccc(S(=O)(=O)NC2CCCCCC2)cc1C(N)=O`: the inhibition was 1.67%.

`COc1ccc(/C=C(/NC(=O)c2ccco2)C(=O)Nc2ccc(C(C)=O)cc2)cc1`: the inhibition is 0.676%. In the case of `CC(=O)N1CC2(C)CN(C(C)=O)CC(C)(C1)C2=O`, the inhibition was -1.57%. With `CCOc1c(Nc2cccc(Cl)c2)c(=O)c1=O`, the inhibition is 1.65%. On to `O=C(NNC1=NCCC1)c1cccc(S(=O)(=O)N2CCCCC2)c1`, for which the inhibition is 2.86%. Turning to `O=C(CCCN1C(=O)c2ccccc2C1=O)Oc1ccc(Cl)cc1`, the inhibition was 1.46%. With `COC(=O)C1(C)CC1(c1ccccc1)c1ccccc1` (stereo unspecified), the inhibition is -0.587%. In the case of `ONC(=Nc1ccccc1)c1ccccc1Cl`, the inhibition was 0.392%.

Turning to `CCN(CC)CCn1cnc2c1c(=O)n(CCOC(=O)c1cc(OC)c(OC)c(OC)c1)c(=O)n2C`, the inhibition is 0.786%. As for `COc1cccc(NC(=O)Nc2nnc(N3CCCCC3C)s2)c1` (stereo unspecified), the inhibition was -1.07%. On to `O=C(OCc1cc(=O)n2ccsc2n1)C1(c2ccc(Cl)cc2)CC1`, for which the inhibition was -0.701%.

On to `CCCn1nnnc1NCc1ccc(CC)cc1`, for which the inhibition was -1.05%. Consider `Cc1nnc(Nc2ccccc2F)s1`, for which the inhibition is -1.25%. Take `O=C(NCCN1CCOCC1)c1cc(Sc2cccc(Cl)c2)nc2ccccc12`: the inhibition is -0.717%. On to `COc1ccc(N2CCN(C(=O)c3cccs3)CC2)cc1`, for which the inhibition was -0.405%. Under `COc1cccc(CNS(=O)(=O)c2ccc3c(c2)N(C(C)=O)CCS3)c1` stands 0.635%; under `COc1ccccc1CNC(=O)c1ccc(N(C)S(=O)(=O)c2ccc(C)cc2)cc1`, -1.48%.

For the molecule `CCOC(=O)C1(CCOc2ccccc2)CCN(Cc2ccc(C#CCCO)cc2)CC1`, the inhibition is -2.01%. As for `Cc1ccc2c(c1)C1CN(C)CCC1N2S(=O)(=O)c1ccc(Oc2ccc([N+](=O)[O-])cc2)cc1` (stereo unspecified), the inhibition was 3.72%. Regarding `Cc1cc(C(C)(C)C)cc(S(=O)(=O)Nc2ccc(C(=O)O)cc2)c1C`, the inhibition is 20% (active).

As for `CC(C)Oc1ccccc1C(=O)NC(CO)C(=O)O` (stereo unspecified), the inhibition was -1.15%. As for `CC1CCC2(CC1)NC(=O)N(CC(=O)c1cccn1C)C2=O` (stereo unspecified), the inhibition was -1.14%.

In the case of `Cc1cccc(NC(=O)c2ccc3c(=O)n(CC4CCCO4)c(=S)[nH]c3c2)c1` (stereo unspecified), the inhibition is 0.387%. With `C/C=C/c1ccc(OCC(O)CN2CCCCCCC2)c(OC)c1` (stereo unspecified), the inhibition was -2.18%.

As to `CNC[C@@H]1Oc2c(NS(C)(=O)=O)cccc2C(=O)N([C@@H](C)CO)C[C@H]1C`, the inhibition was -0.151%. As for `NC1=NC(=O)C(Cc2cccc(Cl)c2)S1` (stereo unspecified), the inhibition is -2.61%. Under `COc1ccc(C(O)(C2CCCCC2)C(CN2CCCC2)c2ccccc2)cc1` (stereo unspecified) stands 1.17%; under `CC1CC(=O)N(CC(=O)Nc2cccc(Cl)c2)c2ccccc2S1(=O)=O` (stereo unspecified), -0.479%. Under `CCc1ccccc1NC(=S)Nc1cc(OC)c(NC(=O)C(C)C)cc1OC` stands 0.622%.

For the molecule `CN1C(=O)CC(N2CCN(c3ccccn3)CC2)C1=O` (stereo unspecified), the inhibition is -2.59%. With `O=C(NCc1cccnc1)Nc1cccc(NC(=O)NCc2cccnc2)c1F`, the inhibition was -4.12%. Take `CC(C)C[C@@H](COc1ccccc1)N1CCN(CC(C)C)CCC1=O`: the inhibition was 1.36%. With `CCc1ccc(Nc2n[n+](-c3ccccc3)c(-c3cccc(Cl)c3Cl)s2)cc1`, the inhibition is 1.25%. As for `COc1ccc(C(C)NC(=O)C23CC4CC(CC(C4)C2)C3)cc1` (stereo unspecified), the inhibition is 0.347%.

In the case of `Cc1ccc2c(CC(=O)NCc3cccs3)coc2c1`, the inhibition was -2.27%. For `COc1ccc2c(c1)c(=O)c(C(=O)c1ccc(Cl)cc1)cn2CC(=O)Nc1ccc(F)cc1`, the inhibition is -1.48%.

Source of the values: PubChem BioAssay AID504406 (Broad Institute, 2011).
